Screening data as filed in PubChem BioAssay.
mHTT-CaM PPI inh = inhibitors of human mutant huntingtin-calmodulin interaction; P42858; AID 1671202; AlphaScreen His-mHTT/GST-CaM binding, luminescence; inhibition, % at 15 µM; hit rate 3.6% among 190,000;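 further: 0% = both proteins with DMSO and 100% = one protein alone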
Pf apPOL block = Pf-apPOL DNA polymerase inhibition. hit rate 0.25% among 210,000. Recombinant Pf-apPOL, molecular beacon fluorescence, 1.5 h. inhibition, % at 10 µM
An asterisk follows results filed as active. An excerpt weighted towards active compounds, which were near 3.5% of everything screened. No stated cut-off is given here; in the data, active means inhibition above about 50%; inactive means the rest.

Screening O=C(c1nc(-c2cccc(F)c2)n2c1CCCCC2)N1CCN(c2ccccc2)CC1 returned mHTT-CaM PPI inh 78.0* and Pf apPOL block -4.2.
Screening COc1ccccc1CC(=O)N1CCCC1c1ccc(C)cc1 (centres undefined) returned mHTT-CaM PPI inh -4.5 and Pf apPOL block -1.7.
For CCc1ccc(/C=C2/SC(N3CCCC3)=NC2=O)cc1 the results were mHTT-CaM PPI inh 7.0 and Pf apPOL block -9.9.
`CCOC(=O)c1cccc(NC(=O)N2CCc3cn(CC)c4cccc(c34)C2)c1` gave mHTT-CaM PPI inh -4.8 and Pf apPOL block -1.1.
Screening Cc1ccc(S(=O)(=O)N2CCCC(C)(C(=O)NCc3ccc(F)cc3)C2)cc1C (centres undefined) returned mHTT-CaM PPI inh 89.1* and Pf apPOL block -0.9.
Cc1c(Cl)cccc1NC(=O)N1CCC2(CC1)Nc1cc(F)ccc1-n1cccc12 was read as mHTT-CaM PPI inh 41.4 and Pf apPOL block -2.2.
`CS(=O)(=O)NC1CC2CC1N(C(=O)CSc1ccccc1)C2` (centres undefined) gave mHTT-CaM PPI inh -6.5 and Pf apPOL block 1.6.
`CCN(CCCNC(=O)CC(C(=O)N1CCc2ccccc21)n1ccnc1)c1cccc(C)c1` (centres undefined) gave mHTT-CaM PPI inh 74.0* and Pf apPOL block -10.5.
`O=C(CCSc1ccccc1)NCCn1cnc(-c2ccc(F)cc2)cc1=O` gave mHTT-CaM PPI inh -15.1 and Pf apPOL block -7.5.
`COc1ccc(CC(=O)N2CCN(c3cccc(Cl)c3)CC2)cc1OC` gave mHTT-CaM PPI inh 55.4* and Pf apPOL block 2.1.
For CC(C)CC(NC(=O)C(C)Nc1c2ccccc2nc2ccccc12)C(=O)O (centres undefined) the results were mHTT-CaM PPI inh 65.0* and Pf apPOL block -1.7.
For CC(=O)Nc1cccc(N2CC(C(=O)Nc3ccc(Cl)cn3)CC2=O)c1 (centres undefined) the results were mHTT-CaM PPI inh -2.1 and Pf apPOL block 0.8.
COc1cccc(-c2csc(Nc3cc(C)ccn3)n2)c1 was read as mHTT-CaM PPI inh 32.0 and Pf apPOL block -4.1.
For O=C(O)Cn1cc(-c2ccccc2)nn1 the results were mHTT-CaM PPI inh 3.3 and Pf apPOL block -1.1.
Cc1[nH]nc(SCC(=O)Nc2cc(Cl)ccc2O)c1[N+](=O)[O-] was read as mHTT-CaM PPI inh 52.0* and Pf apPOL block -6.6.
Screening O=C(NCc1cccc(Cl)c1)c1cc2n(n1)CCCN(Cc1ccc(Cl)cc1)C2=O returned mHTT-CaM PPI inh 64.2* and Pf apPOL block 12.4.
`Cc1cccc(CS(=O)(=O)N(CCc2cccs2)Cc2cccnc2)c1` gave mHTT-CaM PPI inh -8.1 and Pf apPOL block -4.4.
Screening O=C(NCCC1=CCCCC1)C(=O)NCC1CCN(S(=O)(=O)C2CC2)CC1 returned mHTT-CaM PPI inh 4.3 and Pf apPOL block -14.7.
For Cc1ccc(C)n1-c1ccc(Br)cc1 the results were Pf apPOL block -5.8.
Screening Cc1nc2c(c(N(C)CCc3ccccn3)n1)CCC2 returned mHTT-CaM PPI inh -0.8 and Pf apPOL block 10.6.
CCn1cc(C(=O)Nc2ccc(CC#N)cc2)c(C)n1 was read as mHTT-CaM PPI inh 5.0 and Pf apPOL block -4.3.
`O=C(c1ccccc1)N1CCC(n2c(-c3ccoc3)nc3cccnc32)C1` (centres undefined) gave mHTT-CaM PPI inh 18.9 and Pf apPOL block -2.5.
For OC(COC12CC3CC(CC(C3)C1)C2)CN1CCN(Cc2ccc(Cl)cc2)CC1 (centres undefined) the results were mHTT-CaM PPI inh 34.4 and Pf apPOL block -11.8.
For COc1ccc(OC)c(C2C(=C(O)c3ccc(C)cc3)C(=O)C(=O)N2Cc2cccnc2)c1 (centres undefined) the results were mHTT-CaM PPI inh 8.1 and Pf apPOL block -2.3.
For O=C(CCc1ccccc1)N1CCc2c(nc3cc(-c4ccccc4Cl)[nH]n3c2=O)C1 the results were mHTT-CaM PPI inh 46.1 and Pf apPOL block -2.9.
`Cc1cc(C)nc(N=C(N)N2CCN(C)CC2)n1` gave mHTT-CaM PPI inh 0.9 and Pf apPOL block -1.0.
O=C(O)CCCC(=O)N1N=C(c2ccc(Br)cc2)CC1c1ccco1 (centres undefined) was read as mHTT-CaM PPI inh 22.0 and Pf apPOL block -2.5.
COc1ccc(NC(=O)N2CCN(C)c3ccccc32)cc1 was read as mHTT-CaM PPI inh 36.1 and Pf apPOL block -2.8.
O=[N+]([O-])c1ccc(CNc2ccc3c(c2)CCC3)s1 was read as mHTT-CaM PPI inh 83.7* and Pf apPOL block 6.6.
`CC1CCCC(C)N1CC(O)COC1CC2CCC1(C)C2(C)C` (centres undefined) gave mHTT-CaM PPI inh 0.1 and Pf apPOL block -7.5.
CN(C)c1ccc([N+](=O)[O-])cc1/C=C1\C(=O)NN(c2ccc(F)cc2)C1=O was read as mHTT-CaM PPI inh 10.0 and Pf apPOL block 6.0.
O=C(NC(Nc1ccccc1)C(Cl)(Cl)Cl)c1cccc(Cl)c1 (centres undefined) was read as mHTT-CaM PPI inh 23.0 and Pf apPOL block -1.2.
For CN1CCN(C(=O)c2cnc(-c3ccccc3)nc2N2CCSCC2)CC1 the results were mHTT-CaM PPI inh 97.2* and Pf apPOL block -10.1.
COCCNC(=O)Cn1c(=O)n(CCCC(=O)NCc2ccc(C)cc2)c(=O)c2sccc21 was read as mHTT-CaM PPI inh 1.0 and Pf apPOL block 0.5.
Screening CCC(=O)Nc1cccc(-c2noc(C3CCCN(C(=O)c4cc5ccccc5[nH]4)C3)n2)c1 (centres undefined) returned mHTT-CaM PPI inh 59.1* and Pf apPOL block -3.7.
`CC1CN(CC(O)COc2ccc(C34CC5CC(CC(C5)C3)C4)cc2)CC(C)O1` (centres undefined) gave mHTT-CaM PPI inh 17.6 and Pf apPOL block 0.2.
`CCOc1ccccc1NC(=O)N1CCC2(CC1)Nc1ccccc1-n1cccc12` gave mHTT-CaM PPI inh 21.2 and Pf apPOL block -6.7.
Screening COc1ccc(C2C=C(c3cccc(Br)c3)Nc3nnnn32)cc1OC (centres undefined) returned mHTT-CaM PPI inh 65.0* and Pf apPOL block 3.6.
Screening Cc1ccc(CNC(=O)C2(C)CCCN(C(=O)Nc3ccc(Br)cc3)C2)cc1 (centres undefined) returned mHTT-CaM PPI inh -9.0 and Pf apPOL block 7.6.
`Cc1nc2c(ccc3nc(NC(=O)c4cnccn4)sc32)s1` gave mHTT-CaM PPI inh -1.7 and Pf apPOL block -0.1.
Screening Oc1c(Cl)cc(Cl)cc1CNc1cccc(F)c1 returned mHTT-CaM PPI inh 96.0* and Pf apPOL block -2.2.
`CCOC(=O)C1CCCCN1C(=O)c1c(SC)nsc1SC` (centres undefined) gave Pf apPOL block -2.9.
Cc1ccc(C(=O)N2CCN(c3ccccc3)CC2)cc1Cl was read as mHTT-CaM PPI inh -2.8 and Pf apPOL block -3.9.
COc1ccc(Cl)cc1NC(=O)c1cc(S(=O)(=O)N2CCC(C)CC2)ccc1F was read as mHTT-CaM PPI inh -7.0 and Pf apPOL block 29.1.
`O=C(c1ccoc1)N1CCCC2(C1)Nc1ccccc1NC2=NC1CCCC1` (centres undefined) gave mHTT-CaM PPI inh 69.0* and Pf apPOL block 4.2.
For COCC(=O)NCCc1ccc(OC)c(OC)c1 the results were mHTT-CaM PPI inh 3.4 and Pf apPOL block 98.3*.
For COc1ccc(Cl)cc1Nc1ncnc2sc3c(c12)CCC(C)C3 (centres undefined) the results were mHTT-CaM PPI inh -5.5 and Pf apPOL block 0.6.
For O=C(CSc1nccn1-c1cccc(Cl)c1)Nc1cccc(C(F)(F)F)c1 the results were mHTT-CaM PPI inh 61.0* and Pf apPOL block -1.6.
For COc1ccc(OC)c(NC(=O)N2CCC3(CC2)Nc2cc(F)ccc2-n2cccc23)c1 the results were mHTT-CaM PPI inh 63.2* and Pf apPOL block 1.2.
`N#CC1=C(N)Oc2n[nH]c(-c3ccccc3)c2C1c1cccc([N+](=O)[O-])c1` (centres undefined) gave mHTT-CaM PPI inh 11.0 and Pf apPOL block -4.4.
For COC(=O)N1CCN(CCNC(=O)c2cnc3ccccc3n2)CC1 the results were mHTT-CaM PPI inh -8.6 and Pf apPOL block 0.1.
